Compounds without any hit were thinned out: in the full panel of roughly 79,000, 15% have a hit. A number with no mark means an inactive call. Rule as the data show it: active = growth inhibition above about 70%; inactive = the rest.
Test: NCI Yeast Anticancer Drug Screen. Data for the CLN2oe strain (AID 163);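 also: 0% = growth of vehicle-only control cultures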
Settings: S. cerevisiae CLN2oe strain, at 3.7 µM, hits give high values
In short: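 Whole-cell yeast growth assay. A strain engineered for altered cell-cycle control received compound, and inhibition relative to vehicle-treated cultures was recorded.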

Compound | growth inhibition [%]
C1=CCN([B-](c2ccccc2)[C+]2CCCCC2)C=C1 | -6
O=[N+]([O-])c1cc[n+]([O-])c(Cl)c1 | -4
CCCNC(=O)OCc1c(COC(=O)NCCC)c(-c2ccc(Cl)c(Cl)c2)n2c1CCC2 | -16
CC1(C)CC(=O)C(C(=O)Nc2cccs2)=C(O)C1 | 26
O=C(NO)c1coc2ccccc2c1=O | 2
COc1ccc(C(C)c2cc3c(cc2OCC(C)=O)OCO3)cc1 (stereo unspecified) | -3
CCS(=O)(=O)Nc1ccc(Nc2c3ccccc3nc3ccccc23)c(OC)c1 | -35
O=S(=O)(c1ccccc1)N1CN2CN(C1)CN(S(=O)(=O)c1ccccc1)C2 | -4
CC1=NN(C(=O)c2ccccc2O)C(=O)/C1=C/c1ccco1 | 7
O=C1C=C(Br)C(=O)c2ccccc21 | 9
C[N+](C)([O-])CCCNc1c2ccccc2nc2cccc([N+](=O)[O-])c12 | -1
Cc1cccc2c(NCCCN(C)C)c3c([N+](=O)[O-])ccc(C)c3nc12 | 9
OC1(c2ccccc2)C2CC=CC2C1(c1ccccc1)c1ccccc1 (stereo unspecified) | 8
C[n+]1c(-c2ccc(/C=N/NC(=O)c3ccc(C(=O)N/N=C/c4ccc(-c5cn6ccccc6[n+]5C)cc4)cc3)cc2)cn2ccccc21 | 0
CCN(CC)CCC(=O)Nc1ccc2sc3ccccc3c(=O)c2n1 | -13
O=[N+]([O-])c1ccc2nc(=S)[nH]n2c1 | -2

Reference: PubChem BioAssay (NCI)
